# Results taken from paper PMC4552634, “A New Set of Chemical Starting Points with Plasmodium falciparum Transmission-Blocking Potential for Antimalarial Drug Discovery” (PLoS ONE, 2015).
# The whole screen tested about 13,000 compounds, of which about 3,200 (25%) showed an effect of 50% or more. The list shows a part of the results.
# Tested on: P. falciparum stage V gametocytes
# Parameters: BacTiter-Glo ATP luminescence viability of purified stage V gametocytes in 384-well plates, per cent inhibition versus DMSO
# Conditions: 48 h, 5 µM; inhibitor
row,Structure (SMILES),% Inhibition [%]
1,COc1ccccc1CCNc1ncc(F)c(N[C@@H](Cc2ccccc2)C(=O)NCCc2ccccc2)n1 [TCMDC-134948],4.371
2,Cc1ccoc1C(=O)Nc1cccc(-c2cccc(-c3nc4ccc(C(F)(F)F)cc4[nH]3)c2)c1 [TCMDC-136835],10.66
3,O=C(Nc1cccc(CN2CCCN(Cc3cccc(O)c3)CC2)c1)c1ccc(Cl)c(Cl)c1 [TCMDC-141831],-42.16
4,Cc1ccccc1OCC(O)CNC1CCC(NCC(O)COc2ccccc2C)CC1 (centres unmarked) [TCMDC-125142],150
5,CCCN1CCN(Cc2ccc(-c3ccc(-c4nc5ccccc5[nH]4)s3)cc2)CC1 [TCMDC-136767],-1.011
6,CCCNS(=O)(=O)c1ccc(NC(=O)C(C)Oc2ccc([N+](=O)[O-])cc2)cc1 (stereo not drawn) [TCMDC-125122],65.91
7,CC(Cc1ccc(OCCOc2ccccc2)cc1)NCC(O)c1cccc(C(F)(F)F)c1 (centres unmarked) [TCMDC-131510],16.36
8,O=C(Nc1cccc(-c2csc(-c3ccccc3)n2)c1)c1cccs1 [TCMDC-123904],22.98
9,COc1cc2ncnc(Nc3ccc(OCc4ccccc4)c(OCc4ccccc4)c3)c2cc1OC [TCMDC-131922],-20.12
10,COc1ccc(Nc2nc(NC3CCN(Cc4ccccc4)CC3)cc(-c3ccncc3)n2)cc1 [TCMDC-134021],-30.5
11,COc1ccc2ncc(F)c(CCN3CCC(CNCc4cccc5c4OCO5)CC3)c2n1 [TCMDC-135851],-2.329
12,COc1ccc(F)cc1-c1csc(N(c2ccc(F)cc2)C2CCNCC2)n1 [TCMDC-136652],68.19
13,CCCc1cc(=O)[nH]c(-n2nc(C)cc2NC(=O)c2cc3ccccc3o2)n1 [TCMDC-124939],13.85
14,c1ccc2[nH]c(-c3ccc(-c4ccc(CN5CCN(CCN6CCOCC6)CC5)cc4)s3)nc2c1 [TCMDC-133938],11.37
15,COc1ccc(CCCc2nc(N)nc(N)c2-c2ccc(Cl)cc2)cc1 [TCMDC-137358],-7.157
16,N#Cc1ccc(CN2CCC(Oc3ccc(NC(=O)c4cccs4)cc3)C2)cc1 (centres unmarked) [TCMDC-133959],8.963
17,Cc1nc2nc(N)nc(N)c2c(C)c1Cc1cccc(C(N)=O)c1 [TCMDC-137643],17.6
18,Clc1cc(Cl)c2cc(CNCCCNc3ccc4ccccc4n3)[nH]c2c1 [TCMDC-140495],95.02
19,c1ccc(C23N=C(Nc4nc5ccccc5[nH]4)NC2(c2ccccc2)NC(Nc2nc4ccccc4[nH]2)=N3)cc1 (centres unmarked) [TCMDC-139082],-85.59
20,Cc1cc(N(C)C)nc(Nc2ccc(NC(=O)c3ccccc3F)cc2)n1 [TCMDC-124725],4.015
21,CS(=O)(=O)c1ccc(CNCc2ccc(-c3ccc(-c4nc5ccc(F)cc5[nH]4)s3)cc2)cc1 [TCMDC-132900],4.618

row,Structure (SMILES),% Inhibition [%]
1,Cc1cccc2nc(-c3ccc(-c4cccc(CNC(C)C)c4)s3)[nH]c12.O=C(O)C(F)(F)F [TCMDC-132743],8.329
2,COc1c(CNCCCCCCNCc2c(OC)c(OC)c3ccccc3c2OC)c(OC)c2ccccc2c1OC [TCMDC-137837],111.1
3,Cc1cc(=O)c(-c2ccc(Oc3ccc(OC(F)(F)F)cc3)cc2)c(C)[nH]1 [TCMDC-137390],34.7
4,Cc1cc(N(C)C)nc(Nc2ccc(NC(=O)c3ccccc3Cl)cc2)n1 [TCMDC-124722],-1.9
5,CS(=O)(=O)c1ccc2c(c1)CCN(CCC1CCC(NC(=O)C(=Cc3cccc(C#N)c3)c3ccc(-c4ccccc4)cc3)CC1)CC2 (stereo not drawn) [TCMDC-141427],78.58
6,COc1ccc(Cn2cncc2CN(CCC(C)C)C(=O)c2ccc(Cl)nc2Cl)cc1 [TCMDC-132536],21.31
7,N#CC(NC(=O)C=Cc1ccccc1)c1ccccc1 (centres unmarked) [TCMDC-131635],-0.4742
8,Cc1ccc(Nc2nccc(NCC(O)c3cccc(C(F)(F)F)c3)n2)cc1 (centres unmarked) [TCMDC-136583],-0.2999
9,Cc1cc(N[C@@H](Cc2ccccc2)C(=O)NCc2cccc(F)c2)nc(NCCOc2ccccc2)n1 [TCMDC-134756],40.03
10,O=C(NC1CCN(c2ccnc3ccccc23)C1)c1cccc(C(F)(F)F)c1 (stereo not drawn) [TCMDC-133580],-5.668
11,Cc1[nH]nc2cc(F)c(-c3cc(OC[C@@H](N)Cc4ccccc4)cnc3-c3ccoc3)cc12 [TCMDC-136295],10.29
12,COc1ccccc1-n1ccnc1SCC(=O)Nc1cc(C(F)(F)F)ccc1Cl [TCMDC-123823],-21.34
13,COc1ccc(CNCc2ccccc2)cc1-c1cccc(S(=O)(=O)NCCN2CCCC2)c1 [TCMDC-132268],57.83
14,O=C(Nc1ccc(Cl)cc1)Nc1ccc(-c2csc(-c3nc4ccccc4[nH]3)c2)cc1 [TCMDC-133174],10.18
15,CN(C)CC(=O)Nc1cccc(Nc2nccc(NCC(O)c3ccccc3)n2)c1 (centres unmarked) [TCMDC-136472],19.31
16,Clc1ccc(OC2CCC(Cn3ccnc3)(c3ccc(Cl)cc3Cl)CC2)c(Cl)c1 (centres unmarked) [TCMDC-132089],67.21
17,CNCc1ccc(-c2cccc(CNCc3ccc(-c4ccccc4)cc3)c2)c(C(=O)OC)c1 [TCMDC-139615],117.6
18,COC(=O)c1ccc(CC(C)NCC(O)c2cccc(Cl)c2Cl)cc1 (stereo not drawn) [TCMDC-131483],20.31
19,Cc1ccc(Nc2ccnc3cc(-c4nccs4)ccc23)cc1C(O)c1ccccc1 (stereo not drawn) [TCMDC-138338],-2.553
20,CN(C)C(=O)c1ccc(CN(Cc2cccc(OC(C)(C)C)c2)Cc2ccc3c(c2)OCCO3)cc1 [TCMDC-136614],66.69
21,NCC1CCCN1Cc1ccc(-c2ccc(-c3nc4ccccc4[nH]3)s2)cc1 (centres unmarked) [TCMDC-132988],37.26

row,Structure (SMILES),% Inhibition [%]
1,CC1CN(c2ccc(NC(=O)c3cccs3)cc2)CCN1Cc1cccc(F)c1 (stereo not drawn) [TCMDC-135008],-22.55
2,COc1ccc(OC)c2c1CCN(C)C2Cc1cccc2ccccc12 (stereo not drawn) [TCMDC-137509],12.85
3,CCN(CC)CCn1c(=N)n(CC(=O)c2ccc(-c3ccccc3)cc2)c2ccccc21 [TCMDC-124026],67.24
4,COc1ccc(Cl)cc1N1CCN(CCCNC(=O)c2ccc(-c3nc4cc(Cl)c(C)cc4[nH]3)s2)CC1 [TCMDC-140032],3.429
5,Cc1ccc(NC(=O)NC2CCN(CCCCCNC(=O)/C=C/c3ccc(Cl)c(Cl)c3)CC2)cc1C [TCMDC-135708],-56.47
6,CC[C@H](C)CNC(=O)c1cncc(-c2ccc(CN3CCC(N4CCCC4)CC3)cc2)c1 [TCMDC-134234],36.3
7,CCNc1cc(C)nc(Nc2ccc(NC(=O)c3cccs3)cc2)n1 [TCMDC-124981],-23.08
8,CCNc1cc(C(=O)N[C@@H](Cc2ccccc2)[C@H](O)CNCc2cccc(OC)c2C)cc(N2CCCCS2(=O)=O)c1 [TCMDC-132413],37.46
9,COc1ccc(C2C(C(=O)Nc3ccc(C)cc3Br)c3ccccc3C(=O)N2C)cc1 (stereo not drawn) [TCMDC-123597],-11.57
10,CN1CCN(c2ccc3nc(-c4ccc5nc(-c6ccc(O)cc6)[nH]c5c4)[nH]c3c2)CC1 [TCMDC-125507],11.14
11,CCCc1ccc(NC(=O)c2ccc(CN3CCCN(Cc4ccc(OC)cc4)CC3)cc2)cc1 [TCMDC-136422],91.61
12,c1cc(CNCCc2ccncc2)cc(-c2cccc(-c3nc4ccccc4[nH]3)c2)c1 [TCMDC-132858],84.49
13,COc1ccc(C(=O)C2CC2CN2CC=C(c3c[nH]c4cccc(Br)c34)CC2)cc1 (centres unmarked) [TCMDC-136801],-30.41
14,CCOc1ccc(-c2nonc2NC(=O)c2ccc(F)cc2)cc1OCC [TCMDC-125209],63.55
15,CCCOc1cc(OCCC)cc(-c2cc(=O)c3ccccc3[nH]2)c1 [TCMDC-138943],63.29
16,COc1ccc(NS(=O)(=O)c2cccc(C(=O)Nc3ccc(C(F)(F)F)cc3)c2)cc1N1CCN(CC(C)C)CC1 [TCMDC-141780],-61.2
17,COc1ccc2nccc([C@@H](O)CN3CCC(NCc4[nH]c5ccccc5c4F)CC3)c2c1 [TCMDC-141052],4.499
18,N#Cc1ccc(CN2CCC(Oc3ccc(NC(=O)c4cccs4)cc3Cl)CC2)cc1 [TCMDC-133955],10.06
19,CN1CCN(c2ccnc3ccc(NC(=O)Nc4ccc5c(c4)CCCC5=O)cc23)CC1 [TCMDC-139261],-6.438
20,O=C(Cc1ccccc1)NC(CCN1CCC(NC(=O)c2ccc(Cl)cc2)CC1)c1ccc(Cl)c(Cl)c1 (centres unmarked) [TCMDC-141709],-3.295
